# PubChem BioAssay (NCATS)
# Inconclusive results are not listed. Values without a mark were called inactive. Calls come from the whole dose curve; as a rule, active = well fitted cell-killing curve with a large enough effect; inconclusive = small, poorly fitted or top-dose-only effect; inactive = flat fitted curve, though single readings scatter.
# Assay: Cell Viability - SH-SY5Y (AID 544);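 note: 0% = DMSO alone and -100% = 100 µM tamoxifen; nearly all actives have a fitted effect of over 55% in size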
# Settings: SH-SY5Y neuroblastoma cell viability; viability change, negative = cytotoxic: at 92.2 µM (top of the series)
# Text: NIH Chemical Genomics Center [NCGC]
# NIH Molecular Libraries Screening Centers Network [MLSCN]
# National Institutes of Environmental Health Sciences [NIEHS]
# National Toxicology Program [NTP]
# We have developed a 1536-well cell-based assay for quantitative high throughput screening (qHTS) against a number of cell lines to determine in vitro cytotoxicity of small molecules. This particular assay uses the SH-SY5Y cell line which is derived from human neuroblastoma.
# NCGC Assay Protocol Summary:
# The CellTiter-Glo luminescent cell viability assay (Promega) is a homogeneous method to measure the number of viable cells in culture. The end point readout of this assay is based on quantitation of intracellular ATP, an indicator of metabolic activity, using the luciferase reaction. Luciferase catalyzes the oxidation of beetle Luciferin to oxyluciferin and light in the presence of ATP. The luminescent signal is proportional to amount of ATP present.
# Using the CellTiter-Glo luminescent cell viability assay, the amount of cellular ATP was measured in the SH-SY5Y cell line with complete culture medium following compound treatment for 40 hours. The assay was performed in opaque white Kalypsys 1536-well plates. In the screen, tamoxifen and doxorubicin were used as positive controls. Library compounds were measured for their ability to cause acute toxicity in the cell line, as reflected by a decrease in intracellular ATP levels, in a concentration-dependent manner. […] AC50 values were determined from concentration-response data modeled with the standard Hill equation.
# qHTS protocol for CellTiter Glo SH-SY5Y cellular assay
# [Step] [Parameter] [Value] [Description]
# 1. Reagent; 5 uL; 1500 SH-SY5Y cells/well
# 2. Time; 5 hr; 37 °C incubation
# 4. Controls; 23 nL; Tamoxifen 0.34 uM to 100 uM & Doxorubicin 0.02 nM to 100 uM
# 5. Time; 40 hr; 37 °C incubation
# 6. Reagent; 5 uL; CellTiter Glo reagent
# 7. Time; 20 min; Room Temperature
# 8. Detection; Luminescence; Viewlux plate reader
# Keywords: cell viability, cytotoxicity, SH-SY5Y cell line, luminescence, NTPHTS, NTPHTS_NCGC, NIEHS, EPA, DSSTox, MLSMR, MLSCN, NIH Roadmap, qHTS, NCGC
row,Structure (SMILES),"viability change, negative = cytotoxic"
1,S=C1NCCN1,-2.12%
2,O=[N+]([O-])c1cc(Cl)c(Cl)c(Cl)c1,-16.2%
3,O=S(=O)(O)F,16.4%
4,Cc1ccc(N)c(C)c1,-13.3%
5,CCCCCCCCCCCOC(=O)c1ccccc1C(=O)OCCCCCCCCCCC,-4.44%
6,CC(C)[C@]12CC(=O)[C@H](C)[C@H]1C2,6.61%
7,COc1ccccc1N,0.961%
8,O=Cc1ccc2c(c1)OCO2,-17.8%
9,BrCCc1ccccc1,-14.3%
10,O=C(O)CBr,1.67%
11,CCSC(=O)N1CCCCCC1,-4.48%
12,Nc1ccc(-c2ccccc2)cc1,-6.04%
13,Nc1ccc(Cc2ccc(N)c(Cl)c2)cc1Cl,-22.9%
14,CCCCC(=O)Cl,6.58%
15,CC(C)(Cl)[N+](=O)[O-],1.34%
16,Cl/C=C/Cl,-0.632%
17,ClC(Br)Br,-6.32%
18,[O-][Cl+2]([O-])O,9.06%
19,O=C(O)C(Cl)(Cl)Br,-9.86%
20,C=CC(=O)OCCN(C)C,-1.68%

row,Structure (SMILES),"viability change, negative = cytotoxic"
1,CC(C)(Cl)Cl,-5.95%
2,Oc1ccc(Cl)c(Cl)c1Cl,-14.5%
3,O=C(O)C(Cl)Br (stereo not given),-2.48%
4,O=[N+]([O-])c1ccccc1O,-3.57%
5,O=C(O)c1cc(Cl)ccc1Cl,-10.8%
6,Cc1cc(Cl)ccc1O,2.56%
7,ClCC(Cl)CCl,-1.04%
8,ClCc1ccccn1,-16.2%
9,N#CC(Cl)(Cl)Cl,-4.45%
10,Nc1ccc(Cc2ccc(N)cc2)cc1,-10.1%
11,COC(C)(C)C,-10.5%
12,Cc1ccc2c(C)cccc2c1,-18%
13,Cc1ccc(OP(=O)(Oc2ccc(C)cc2)Oc2ccc(C)cc2)cc1,-4.23%
14,O=[N+]([O-])c1cccc(O)c1,-19.8%
15,O=[N+]([O-])c1ccccc1-c1ccccc1,-9.47%
16,S=c1[nH]c2ccccc2[nH]1,-0.357%
17,C=C(Cl)CSC(=S)N(CC)CC,-14%
18,N#CCCC#N,4.3%
19,CCOS(C)(=O)=O,-13%
20,Nc1cccc2ccccc12,-22.5%
